About 79,000 compounds went through this panel and 15% of them were active in at least one assay; those are over-represented in the sample as a whole. Unmarked numbers belong to inactive results. Activity calls are given as the source filed them. No stated cut-off is given here; in the data, active means growth inhibition above about 70%; inactive means the rest.

The assay can be described thus: NCI Yeast Anticancer Drug Screen. Data for the sgs1 mgt1 strain (AID 161).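 Further: 0% = growth of cultures given vehicle only.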 The settings on record: S. cerevisiae sgs1 mgt1 strain, hits give high values. As to the method:
Growth inhibition of yeast strains with defined genetic alterations is measured as a screen for potential anti-cancer activity. Selected strains with alterations in DNA damage repair or cell cycle control were exposed to compounds and growth inhibition was measured relative to vehicle treated controls. The strain used in this assay is sgs1 mgt1

Where [1] appears, read: at 5.0 µM (retest, dose inferred, filed as 0.5).
The mark [2] stands for this setting: at 50.0 µM (retest, dose inferred, filed as 5.0).

In the case of `Cc1cccc(-c2nnc(-c3cccc(C)c3)o2)c1`, the growth inhibition was 19% under setting [1], 47% under setting [2] and 63.6% (at 50.0 µM).
Taken in the same sequence, the figures for `Oc1ccc2c(c1)OCC1c3ccccc3OC21` (configuration not stated) were 28%, 73% (active) and 66.3%.
Consider `Cc1cccc2c(CC(=O)O)c[nH]c12`, for which the growth inhibition under setting [1] was 67%, the growth inhibition under setting [2] is 99% (active) and the growth inhibition (at 50.0 µM) is 99.6% (active).
Turning to `CSc1ccc(NC(=S)SC(C)C)cc1Cl`, the growth inhibition by setting is: under setting [1], 19%; under setting [2], 99% (active); (at 50.0 µM) 99.4% (active).
For `Nc1cc(S(=O)(=O)O)cc2cc(S(=O)(=O)O)c(N=Nc3ccccc3)c(O)c12`, the growth inhibition reads like this: under setting [1], 0%; under setting [2], 0%; (at 50.0 µM) 99.3% (active).
As to `COc1ccc(C2=C(Cl)C(=O)N(c3ccc(O)cc3)C(=O)C2(Cl)Cl)cc1`, the growth inhibition under setting [1] was 31%, the growth inhibition under setting [2] was 99% (active) and the growth inhibition (at 50.0 µM) is 57.2%.
Consider `CCCCCN(CCCCC)CC(C)(C)C(O)c1ccc(OC)c2ccccc12` (configuration not stated), for which the growth inhibition was 1% under setting [1], 81% (active) under setting [2] and 52.5% (at 50.0 µM).
The like results for `C(/C=C/CC=Nc1ccccc1)=Nc1ccccc1` were, in that order, 0%, 6% and 12.1%.
For `CCOP(=O)(OCC)C(=C1C=C(C(C)(C)C)C(=O)C(C(C)(C)C)=C1)P(=O)(OCC)OCC`, the growth inhibition runs as follows: under setting [1], 0%; under setting [2], 89% (active); (at 50.0 µM) 98.8% (active).
Take `CCOC(=O)C(C(=O)OCC)C(=O)c1ccc2c(c1)OCO2`: the growth inhibition by setting is: under setting [1], 5%; under setting [2], 90% (active); (at 50.0 µM) 86.9% (active).
`CCCN(CCC)C(=O)CCC(C)=O`: the growth inhibition by setting is: under setting [1], 1%; under setting [2], -1%; (at 50.0 µM) -23.8%.
Take `Cc1ccccc1C(=O)c1ccc(O)c2ccccc12`: the growth inhibition reads like this: under setting [1], 9%; under setting [2], 94% (active); (at 50.0 µM) 64.3%.
Taken in the same sequence, the figures for `Nc1ccccc1/C=C1/Sc2cc[nH]c2C1=O` were -2%, -5% and -15.8%.
As for `OC(Cc1ccc(Br)cc1)CN1CCC(c2ccccc2)CC1` (configuration not stated), the growth inhibition reads like this: under setting [1], 97% (active); under setting [2], 97% (active); (at 50.0 µM) 82.8% (active).

(Values after PubChem BioAssay (NCI).)
